# Many of the other results were omitted from the sample, so hits are more common in it than they were.
# TbPYK inhibitor: qHTS of Trypanosoma Brucei Inhibitors; pyruvate kinase (Trypanosoma brucei), Q57TT1; TbPYK enzyme, Kinase-Glo Plus ATP luminescence, 45 min; Potency, µM (doses to about 76.8 µM), most hits filed as inhibitors; 410,000 tested, 0.12% active; AID 624173, 2012; also: nearly all actives have a fitted effect of over 50% in size
#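 TbPYK + substrate in 50 mM TEA pH 7.2, 100 mM KCl, 10 mM MgCl2, 0.05% BSA, 0.01% Tween-20; cpd pinned; ADP 130 uM final; 45 min RT; Kinase-Glo Plus 10 min; luminescence endpoint.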
# FBPA Giardia inh: qHTS Assay for Inhibitors of Fructose-1,6-bisphosphate Aldolase from Giardia Lamblia; A8B2U2; 290,000 tested, 0.71% active; purified Giardia FBPA; Potency, µM (titrated, usually from 59.6 µM), most hits filed as inhibitors; AID 2451, 2010; also: nearly all actives have a fitted effect of over 55% in size
#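 40 nM FBPA preincubated 10 min at RT with compound (up to 57.5 uM final), then substrate plus GAPDH/TPI/NAD/arsenate coupling and diaphorase/resazurin added. Fluorescence read after 20 min at RT, 525/598 nm.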
# Shiga toxin inh: A qHTS for Small Molecule Inhibitors of Shiga Toxin | Vero cells, Shiga toxin protein synthesis inhibition reporter | inhibition, % at 38.7 µM | 290,000 tested, 9.2% active | AID 2315, 2010; in the data active = inhibition mostly above about 28%, no sharp cut-off; inactive = mostly below about 43%
# CHX counter: Cycloheximide Counterscreen for Small Molecule Inhibitors of Shiga Toxin | cell reporter, cycloheximide protein synthesis inhibition counterscreen | max response, % | 300,000 tested, 12% active; in the data active = max response mostly above about 13%, no sharp cut-off; inactive = mostly below about 14%; also: read at 38.3 µM for the half of the compounds with a filed dose
# RE007 growth inh: qHTS Assay for Inhibitors of the HIV-1 protein Vpr | Potency, µM (titrated, usually from 92.2 µM), actives largely listed as inhibitors | S. pombe RE007 Vpr strain, BacTiter-Glo ATP luminescence, 24 h | 360,000 tested, 0.21% active; active = well fitted falling curve with a large enough effect; inconclusive = small, poorly fitted or top-dose-only effect; inactive = no such curve, though single readings can be large or run the other way; also: nearly all actives have a fitted effect of over 50% in size
#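 Fission yeast strain RE007, carrying one chromosomally integrated HIV-1 vpr copy, was seeded at OD 0.01 in PMG+AL medium with 23 nL pinned compound. After 24 h at 30 °C and 99% humidity, viability was read by BacTiter-Glo luminescence.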
# LmPK inhibitor: qHTS Assay for Inhibitors of Leishmania Mexicana Pyruvate Kinase (LmPK); Q27686; purified LmPK, Kinase-Glo ATP luminescence, 1 h; Potency, µM (series often up to 57.5 µM), hits mostly inhibitors; 290,000 tested, 0.37% active; AID 1721, 2009
# Target sequence (Q27686 whole entry, looked up): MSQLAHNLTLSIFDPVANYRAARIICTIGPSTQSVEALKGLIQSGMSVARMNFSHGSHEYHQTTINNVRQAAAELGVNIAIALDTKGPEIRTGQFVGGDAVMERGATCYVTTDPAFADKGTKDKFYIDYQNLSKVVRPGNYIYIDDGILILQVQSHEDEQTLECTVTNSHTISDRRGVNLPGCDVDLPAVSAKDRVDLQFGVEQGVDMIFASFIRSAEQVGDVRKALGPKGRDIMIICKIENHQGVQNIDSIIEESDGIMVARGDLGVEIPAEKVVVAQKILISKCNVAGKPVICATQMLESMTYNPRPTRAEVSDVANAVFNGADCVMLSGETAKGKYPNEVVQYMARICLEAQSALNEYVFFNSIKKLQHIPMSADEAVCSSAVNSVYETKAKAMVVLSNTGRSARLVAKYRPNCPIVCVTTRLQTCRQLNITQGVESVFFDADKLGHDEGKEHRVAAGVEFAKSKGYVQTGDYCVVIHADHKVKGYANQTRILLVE
#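 Kinase-Glo luminescence read after 1 h RT reaction of 0.1 nM LmPK with 0.5 mM PEP and 0.1 mM ADP. Activity scaled between uninhibited and enzyme-free controls.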
# Hits are given with their value; - = inactive; ? = inconclusive; . = no result shown; [ ] = another dose, or the depositor's remark. Unless noted, calls follow the shape of the dose curve; as a rule, active = well fitted curve in the direction sought with a large enough effect; inconclusive = small, poorly fitted or top-dose-only effect, or another doubt; inactive = no such curve, though single readings can be large; an effect the other way counts as inactive or inconclusive.
SMILES,TbPYK inhibitor,FBPA Giardia inh,Shiga toxin inh,CHX counter,RE007 growth inh,LmPK inhibitor
Nc1ccc(C#Cc2ccc3oc4ccccc4c(=O)c3c2)cc1,-,.,.,.,-,.
O=C(/C=C/c1cnc2ccccc2n1)NC12CC3CC(CC(C3)C1)C2,-,-,136,54,-,-
CC(C(=O)Nc1ccc2c(c1)OCO2)N1CCC(N2CCCCC2)CC1 (configuration not stated),-,.,.,.,-,.
COc1ccc(N=NC2=C(O)CC(C)(C)CC2=O)cc1,-,-,124,47,-,-
O=c1c2cc(Br)ccc2nc(-c2ccccc2)n1O,-,-,-,11,.,-
Cc1nonc1C1CCCN1C(=O)c1cc(COc2ccc(F)cc2Cl)on1 (configuration not stated),-,-,-,29.1,-,-
COc1ccc(CCNc2nc(C)c(C(C)=O)s2)cc1OC,-,-,-,-,-,-
COc1ccc(-c2csc(NC(=O)c3c(C)noc3C)n2)cc1OC,-,.,.,.,-,.
CCC(C(=O)NCc1ccccn1)n1c2ccccc2c2nc(=O)cc(C)n21 (configuration not stated),-,.,-,-,-,-
COc1ccccc1N=Nc1[nH]c2ccc(C)cc2c1O,?,-,32.0,21.6,-,-
Cc1c(C(=O)N2CCOCC2)sc2ncnc(N3CCc4ccccc4C3)c12,-,-,-,-,-,-
Cc1cc(N2CCOCC2)ccc1/C=C1\NC(=O)N(CC(=O)Nc2ccccc2C)C1=O,-,-,-,-,-,-
COCCn1c(=N)c(S(=O)(=O)c2ccc(F)cc2)cc2c(=O)n3ccccc3nc21,-,-,-,-,-,-
c1ccc2c(CSc3nnc(-c4ccncc4)o3)cccc2c1,-,-,-,-,-,-
COc1ccc(CN=CC2=C(O)CC(C)(C)CC2=O)cc1,-,-,-,23,-,-
CN(Cc1ccccc1)C(=O)c1csc([C@H]2C[C@H](O)[C@@H](CO)O2)n1,-,.,.,.,-[18.4 µM],.
COc1ccccc1NC(=O)C1=C(C)Nc2nc(-c3ccco3)nn2C1c1cccc(C)c1 (configuration not stated),-,.,.,.,.,.
N#Cc1cccc(NC(=O)C2CCN(c3ncccn3)CC2)c1,-,.,.,.,.,.
CCOc1ccc(C2CC(=O)c3c([nH]c(C(=O)OCCOc4ccccc4)c3C)C2)cc1 (configuration not stated),-,.,.,.,.,.
CCOc1ccc(-c2nc(C#N)c(NCCCOC)o2)cc1,-,.,.,.,.,.
CN(C)c1ncc2nc(-c3cc(F)cc(F)c3)c(=O)n(-c3ccccc3)c2n1,.,-,.,.,.,.
COc1ccc2nc3cc(Cl)ccc3c(Nc3cc(C(C)C)c(O)cc3C)c2c1,-,-,27,-,-,-
CC(NC(=O)Nc1ccc(Cl)c(Cl)c1)C(c1ccccc1)N1CCOCC1 (configuration not stated),-,-,-,-,-,-
Cc1ccc(C(=O)Nc2cccc(C(=O)N3CCN(C)CC3)c2)cc1,-,-,71,30,-,-
Cc1ccc(Cn2c(CCNC(=O)C(C)C)nc3ccccc32)cc1,-,.,.,.,.,.
SMILES,TbPYK inhibitor,FBPA Giardia inh,Shiga toxin inh,CHX counter,RE007 growth inh,LmPK inhibitor
O=C(/C=C/c1cccs1)Nc1cccc(NC(=O)/C=C/c2cccs2)n1,-,-,90.0,40.2,-,-
CC(C)C[C@H](N)c1nnc(S(=O)(=O)Cc2ccc(F)cc2)o1,-,-,-,42,-,-
COc1cccc(OCCN2CCN(c3ncnc4c3cnn4-c3ccccc3)CC2)c1,-,-,-,17.9,-,-
N#Cc1ccc(-c2ccc(OCC3CNC(=O)O3)cc2)cc1 (configuration not stated),-,-,65.4,47.3,-,-
O=C(NNC(=S)Nc1ccccc1)NNC(=S)Nc1ccccc1,-,-,-,-,-,-
CC(C)NC(=O)c1cc(-c2ccc(F)cc2OC(C)C)n[nH]1,-,.,.,.,-[18.4 µM],.
CCOc1ccc2nc(NC(=O)CSc3nnnn3C3CCCCC3)sc2c1,-,-,49.7,30.4,-,-
O=C(NC(=O)N1CCN(c2ccc(F)cc2)CC1)c1ccccc1,-,-,-,20,-,-
O=C(Nc1nccs1)c1ccc2c(c1)C(=O)N(Cc1cccnc1)C2=O,-,.,-,-,-,-
Oc1ccccc1C=NCCN=Cc1ccccc1O,-,-,-,-,-,-
CCOC(=O)c1noc2nc(C)n(CC(=O)Nc3cc(Cl)ccc3OC)c(=O)c12,-,.,.,.,.,.
CCC(=O)Nc1cccc(-c2cn3cccc(C)c3n2)c1,-,-,53.5,39.1,-,-
COCCn1c(C)cc(/C=C2/NC(=O)N(c3ccc(Cl)cc3)C2=O)c1C,-,-,-,55,-,-
NS(=O)(=O)c1ccc(NS(=O)(=O)c2ccc(NC(=S)Nc3ccccc3)cc2)cc1,-,-,-,-,-,-
O=C(COC(=O)c1ccc([N+](=O)[O-])cc1)NCCC1=CCCCC1,-,.,.,.,-,.
COc1ccc(/C=C2/C(=O)N(c3nc4ccccc4s3)N=C2CSc2ccc(Cl)cc2)cc1,-,-,-,13.5,-,-
CCOC(=O)N1CCN(C(=O)COC(=O)C2CCN(S(=O)(=O)c3ccc(C)c(C)c3)CC2)CC1,-,.,.,.,-,.
CC1CCN(C(=O)CN2c3ccc(C(C)C)cc3-c3ccccc3S2(=O)=O)CC1,-,.,.,.,.,.
Cc1ccc(CNc2nc3ccccc3n2C)cc1,-,-,-,23,-,-
CCOc1ccc(N2C(=O)CC(N3CCC(NC(=O)Nc4ccccc4)CC3)C2=O)cc1 (configuration not stated),-,-,-,-,22µM,-
O=C(NCCCN1CCOCC1)c1cc2c(s1)CCCC2,-,-,-,-,-,-
O=C(NCC1CCCO1)c1cc2cc(Cl)ccc2[nH]1 (configuration not stated),-,-,43,33,-,-
COc1nc(N)nc(NC23CC4CC(CC(C4)C2)C3)n1,-,-,20.6,15.4,-,-
CC(C)(C)c1ccc(/C=N/NC(=O)C2CCCC2)cc1,-,.,133,51,-,-
CCc1ccccc1NC(=S)NN,.,16µM,-,-,.,-
SMILES,TbPYK inhibitor,FBPA Giardia inh,Shiga toxin inh,CHX counter,RE007 growth inh,LmPK inhibitor
CCOC(=O)c1sc(NC(=O)c2ccc(S(=O)(=O)N(C)C)cc2)nc1C,-,-,-,-,-,-
N#Cc1cnn2ccc(-c3ccc4c(c3)CCC4)nc12,-,-,-,-,-,-
Cc1cc(C(=O)Nc2nc3c(s2)CCCC3)cs1,-,-,107,40,-,-
Cc1nnc(NC(=O)Nc2cccc(Cl)c2)s1,-,-,80,51,-,-
O=C(Cn1cnc2ccccc2c1=O)c1cccs1,-,-,-,-,-,-
O=C(Nc1ccc2c(c1)OCCO2)c1coc2ccccc2c1=O,?,-,60,48,-,7.9µM
O=C(Cc1ccccc1)Nc1ccc2c(c1)OC1(CCCC1)O2,-,.,.,.,-,.
